According to the supplement of paper PMC9262897, “Low-cost anti-mycobacterial drug discovery using engineered E. coli” (Nature Communications, 2022):
Structures can show the parent of a compound that is named as a salt. ± gives the standard deviation of the averaged measurements.

Assays:
Assay in all cases: growth (OD600 after 10 h); higher = more growth (less inhibition)
[1] = test system: E. coli TESEC Alr+ wild-type control; conditions: compound 0.1 mM; raw OD600 reference: median of DMSO wells 0.241, cell-free background 0.041
Procedure: (§1)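 TESEC Mtb Alr E. coli, or the Alr+ wild-type control, in 384-well plates with Prestwick library compounds at 0.1 mM and 1% DMSO, across arabinose induction levels of 1E3 to 1E7 nM. Growth is read as OD600 after 10 h at 37 °C in triplicate biological replicates.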

[2] = test system: E. coli TESEC Mtb Alr; conditions: compound 0.1 mM
Procedure: as §1

[3] = test system: E. coli TESEC Mtb Asd; conditions: compound 0.1 mM
Procedure: (§2)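 TESEC E. coli strains in which the native enzyme is deleted and replaced by arabinose-inducible Mtb Asd, DapB, CysH or TrpD, each grown in its selective medium. Strains were screened against the Prestwick library at 0.1 mM and 1% DMSO in 384-well format at low and high arabinose induction. Growth is read as OD600 after 10 h in triplicate.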

[4] = test system: E. coli TESEC Mtb DapB; conditions: compound 0.1 mM
Procedure: as §2

[5] = test system: E. coli TESEC Mtb Alr; conditions: compound 0.1 mM; remark: listed apart in the source
Procedure: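 TESEC Mtb Alr E. coli (ΔaraC ΔtolC ΔentC Δalr ΔdadX, arabinose-inducible Mtb Alr) or the Alr+ wild-type control strain, grown in defined M9-fructose medium without D-alanine in 96-well plates with Prestwick library compounds at 0.1 mM and 1% DMSO. Low Alr induction is 0.1 µM arabinose and high induction is 10 mM arabinose.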

[6] = arabinose 1000 nM, raw OD600 reference: median of DMSO wells 0.294, cell-free background 0.041
[7] = arabinose 10000 nM, raw OD600 reference: median of DMSO wells 0.264, cell-free background 0.041
[8] = arabinose 100000 nM, raw OD600 reference: median of DMSO wells 0.201, cell-free background 0.041
[9] = arabinose 1000000 nM, raw OD600 reference: median of DMSO wells 0.193, cell-free background 0.041
[10] = arabinose 10000000 nM, raw OD600 reference: median of DMSO wells 0.146, cell-free background 0.041
[11] = arabinose induction (level): High, raw OD600 reference: median of DMSO wells 0.331, cell-free background 0.041
[12] = arabinose induction (level): Low, raw OD600 reference: median of DMSO wells 0.417, cell-free background 0.041
[13] = arabinose induction (level): High, raw OD600 reference: median of DMSO wells […], cell-free background 0.041
[14] = arabinose induction (level): Low, raw OD600 reference: median of DMSO wells 0.227, cell-free background 0.041
[15] = arabinose 100 nM, raw OD600 reference: median of DMSO wells 0.413, cell-free background 0.052
[16] = arabinose 10000000 nM, raw OD600 reference: median of DMSO wells […], cell-free background 0.052

SMILES	growth [1]	growth [2, 6]	growth [2, 7]	growth [2, 8]	growth [2, 9]	growth [2, 10]	growth [3, 11]	growth [3, 12]	growth [4, 13]	growth [4, 14]	growth [5, 15]	growth [5, 16]
Oc1ccc2c3c1O[C@H]1[C@@H](O)CC[C@@]4(O)[C@@H](C2)N(CC2CCC2)CC[C@]314 [Nalbuphine hydrochloride]	0.233 ± 0.0039	0.262 ± 0.028	0.2664 ± 0.0015	0.183 ± 0.024	0.1753 ± 0.0013	0.135 ± 0.0094	0.381 ± 0.095	0.453 ± 0.036	0.195 ± 0.011	0.214 ± 0.029	0.4293 ± 0.0018	0.351 ± 0.015
C[CH2][Hg][S]c1ccccc1C(=O)[O-].[Na+] [Thimerosal]	0.0433 ± 0.0046	0.162 ± 0.018	0.117 ± 0.01	0.0992 ± 0.0084	0.04637 ± 0.00025	0.0615 ± 0.0003	0.0491 ± 0.0015	0.0488 ± 0.0015	0.207 ± 0.019	0.214 ± 0.014	0.355 ± 0.036	0.0589 ± 0.0027
CCC(COC(=O)c1cc(OC)c(OC)c(OC)c1)(c1ccccc1)N(C)C (configuration not stated) [Trimebutine]	0.13 ± 0.0031	0.142 ± 0.012	0.151 ± 0.011	0.116 ± 0.0031	0.0716 ± 0.0024	0.101 ± 0.015	0.205 ± 0.033	0.245 ± 0.085	0.1665 ± 0.0014	0.191 ± 0.028	0.403 ± 0.0063	0.119 ± 0.0083
CN1C[C@H](C(=O)N[C@]2(C)O[C@@]3(O)[C@@H]4CCCN4C(=O)[C@H](Cc4ccccc4)N3C2=O)C[C@@H]2c3cccc4[nH]cc(c34)C[C@H]21 [Dihydroergotamine tartrate]	0.0782 ± 0.0015	0.0712 ± 0.0052	0.0692 ± 0.001	0.0715 ± 0.0021	0.0579 ± 0.0025	0.082 ± 0.0022	0.116 ± 0.013	0.123 ± 0.0052	0.119 ± 0.018	0.161 ± 0.014	0.282 ± 0.043	0.0688 ± 0.0007
C(#CCN1CCCC1)CN1CCCC1 [Tremorine dihydrochloride]	0.275 ± 0.0094	0.317 ± 0.011	0.27 ± 0.005	0.239 ± 0.013	0.194 ± 0.0086	0.162 ± 0.008	0.425 ± 0.059	0.464 ± 0.029	0.2 ± 0.015	0.234 ± 0.059	0.415 ± 0.018	0.375 ± 0.023
CN(C)[C@@H]1C(=O)C(C(N)=O)=C(O)[C@@]2(O)C(=O)C3=C(O)c4c(O)ccc(Cl)c4[C@@](C)(O)[C@H]3C[C@@H]12 [Chlortetracycline hydrochloride]	0.03933 ± 0.00031	0.0417 ± 0.0029	0.04 ± 0.00072	0.0444 ± 0.0038	0.0402 ± 0.0018	0.0405 ± 0.0011	0.0499 ± 0.0023	0.0479 ± 0.00061	0.0465 ± 0.0014	0.0507 ± 0.0031	0.0524 ± 0.00066	0.0506 ± 0.00035
